Data taken from PubChem BioAssay (NCI).
Compounds without any hit were thinned out: in the full panel of roughly 83,000, 20% have a hit.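 Cell lines were cultured in 96-well plates, exposed to a single compound concentration, and assessed for percent growth 48 hours later.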 Activity calls are given as the source filed them. Rule for the calls: active = growth percent below 10; inactive = the rest.

Tests used:
Assay in all cases: NCI-60 one-dose screen, 48 h (100 = growth as untreated, 0 = no growth, -100 = all killed)
Conditions in all cases: 10 µM
SR leukemia = system: SR leukemia
RPMI-8226 leukemia = system: RPMI-8226 leukemia
OVCAR-8 ovarian = system: OVCAR-8 ovarian
OVCAR-5 ovarian = system: OVCAR-5 ovarian
OVCAR-4 ovarian = system: OVCAR-4 ovarian
SK-OV-3 ovarian = system: SK-OV-3 ovarian
IGROV1 ovarian = system: IGROV1 ovarian
OVCAR-3 ovarian = system: OVCAR-3 ovarian
HS 578T breast = system: HS 578T breast
NCI/ADR-RES ovarian = system: NCI/ADR-RES ovarian

Measured: growth

CCCCC/C=N/Nc1nc(C)cc(=O)[nH]1
inactive: SR leukemia 90.4% | RPMI-8226 leukemia 119% | OVCAR-8 ovarian 100% | OVCAR-5 ovarian 104% | OVCAR-4 ovarian 107% | SK-OV-3 ovarian 113% | IGROV1 ovarian 109% | OVCAR-3 ovarian 114% | HS 578T breast 101% | NCI/ADR-RES ovarian 99.9%

Nc1ccc(CC(=O)O)c(N)c1
inactive: SR leukemia 95.2% | RPMI-8226 leukemia 104% | OVCAR-8 ovarian 106% | OVCAR-5 ovarian 96.1% | OVCAR-4 ovarian 98.6% | SK-OV-3 ovarian 93% | IGROV1 ovarian 106% | OVCAR-3 ovarian 97.2% | HS 578T breast 96.7% | NCI/ADR-RES ovarian 96.5%

C/C(=N\O)C1(O)CCCCC1
inactive: SR leukemia 94.3% | RPMI-8226 leukemia 100% | OVCAR-8 ovarian 94.1% | OVCAR-5 ovarian 103% | OVCAR-4 ovarian 110% | SK-OV-3 ovarian 98.1% | IGROV1 ovarian 97.9% | OVCAR-3 ovarian 94.7% | HS 578T breast 62.5% | NCI/ADR-RES ovarian 110%

Cc1nc2c(ccc3ccccc32)s1
inactive: SR leukemia 91.3% | RPMI-8226 leukemia 100% | OVCAR-8 ovarian 94.1% | OVCAR-5 ovarian 102% | OVCAR-4 ovarian 108% | SK-OV-3 ovarian 107% | IGROV1 ovarian 109% | OVCAR-3 ovarian 121% | HS 578T breast 106% | NCI/ADR-RES ovarian 108%

O=c1c2ccccc2c(Br)c(Br)c2ccccc12
inactive: SR leukemia 64.4% | RPMI-8226 leukemia 88.5% | OVCAR-8 ovarian 96.6% | OVCAR-5 ovarian 113% | OVCAR-4 ovarian 82.1% | SK-OV-3 ovarian 109% | IGROV1 ovarian 91.4% | OVCAR-3 ovarian 108% | HS 578T breast 107% | NCI/ADR-RES ovarian 60.5%

c1ccc2c(c1)Sc1ccccc1S2
inactive: SR leukemia 117% | RPMI-8226 leukemia 99.2% | OVCAR-8 ovarian 99.3% | OVCAR-5 ovarian 108% | OVCAR-4 ovarian 98.8% | SK-OV-3 ovarian 112% | IGROV1 ovarian 106% | OVCAR-3 ovarian 113% | HS 578T breast 102% | NCI/ADR-RES ovarian 101%

COc1cc(CN)ccc1O
inactive: SR leukemia 89.5% | RPMI-8226 leukemia 81% | OVCAR-8 ovarian 102% | OVCAR-5 ovarian 95.5% | OVCAR-4 ovarian 108% | SK-OV-3 ovarian 93.8% | IGROV1 ovarian 78.7% | OVCAR-3 ovarian 105% | HS 578T breast 102% | NCI/ADR-RES ovarian 94.2%

C=CCNc1ccccc1
inactive: SR leukemia 96.9% | RPMI-8226 leukemia 92.8% | OVCAR-8 ovarian 107% | OVCAR-5 ovarian 106% | OVCAR-4 ovarian 94% | SK-OV-3 ovarian 101% | IGROV1 ovarian 115% | OVCAR-3 ovarian 116% | HS 578T breast 110% | NCI/ADR-RES ovarian 114%

O=C(O)C(c1ccccc1)C(O)c1ccccc1 (stereo not given)
inactive: SR leukemia 94.6% | RPMI-8226 leukemia 101% | OVCAR-8 ovarian 99.4% | OVCAR-5 ovarian 103% | OVCAR-4 ovarian 120% | SK-OV-3 ovarian 99.9% | IGROV1 ovarian 101% | OVCAR-3 ovarian 116% | HS 578T breast 100% | NCI/ADR-RES ovarian 107%

CCC(C#N)(CC)c1ccccc1
inactive: SR leukemia 108% | RPMI-8226 leukemia 104% | OVCAR-8 ovarian 107% | OVCAR-5 ovarian 104% | OVCAR-4 ovarian 113% | SK-OV-3 ovarian 102% | IGROV1 ovarian 112% | OVCAR-3 ovarian 109% | HS 578T breast 108% | NCI/ADR-RES ovarian 102%

CCCCC(=O)c1ccc(OC)cc1
inactive: SR leukemia 92.2% | RPMI-8226 leukemia 99.8% | OVCAR-8 ovarian 97% | OVCAR-5 ovarian 90.5% | OVCAR-4 ovarian 116% | SK-OV-3 ovarian 111% | IGROV1 ovarian 101% | OVCAR-3 ovarian 114% | HS 578T breast 95.2% | NCI/ADR-RES ovarian 105%

c1ccc(CN2COc3c(ccc4c3OCN(Cc3ccccc3)C4)C2)cc1
active: SR leukemia 5.08%
inactive: RPMI-8226 leukemia 21.9% | OVCAR-8 ovarian 23% | OVCAR-5 ovarian 41.8% | OVCAR-4 ovarian 26.3% | SK-OV-3 ovarian 10.1% | IGROV1 ovarian 32.1% | OVCAR-3 ovarian 24.6% | HS 578T breast 53.6% | NCI/ADR-RES ovarian 16.6%

OC(c1ccccn1)C(O)c1ccccn1 (stereo not given)
inactive: SR leukemia 98.7% | RPMI-8226 leukemia 108% | OVCAR-8 ovarian 102% | OVCAR-5 ovarian 90.7% | OVCAR-4 ovarian 107% | SK-OV-3 ovarian 103% | IGROV1 ovarian 97.9% | OVCAR-3 ovarian 113% | HS 578T breast 111% | NCI/ADR-RES ovarian 111%

CCCCOC(=O)c1ccc(C(C)C)cc1
inactive: SR leukemia 102% | RPMI-8226 leukemia 110% | OVCAR-8 ovarian 106% | OVCAR-5 ovarian 102% | OVCAR-4 ovarian 102% | SK-OV-3 ovarian 90.4% | IGROV1 ovarian 100% | OVCAR-3 ovarian 106% | HS 578T breast 108% | NCI/ADR-RES ovarian 97.3%

CCCCC1(CC)COC(CCC)OC1 (stereo not given)
inactive: SR leukemia 106% | RPMI-8226 leukemia 102% | OVCAR-8 ovarian 101% | OVCAR-5 ovarian 95.9% | OVCAR-4 ovarian 115% | SK-OV-3 ovarian 104% | IGROV1 ovarian 129% | OVCAR-3 ovarian 108% | HS 578T breast 109% | NCI/ADR-RES ovarian 105%
